According to PubChem BioAssay (EPA / NIEHS):
Calls of active or inactive are those of the source. How the source made its calls: active means hit-call score of the fitted dose curve at least 0.9, where 1 is the maximum; inactive means score below 0.9.

Experiments:
[1] = molecular target: Bile acid receptor (Homo sapiens) (UniProt Q96RI1); test: ATG_IR1_CIS: Attagene CIS-FACTORIAL HepG2 Assay for human Nuclear Receptor Subfamily 1 Group H Member 4 (NR1H4), IR1 submotif (AID 2282946); details: IR1 reporter transcription, actives raise or lower the signal
Method in brief: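 Fluorescence of capillary-separated, HpaI-digested RT-PCR reporter products gave IR1-element mRNA induction in HepG2 cells 24 h after dosing. Endogenous transcription factors drove the cis-regulated reporters; activity was fitted bidirectionally against DMSO.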

[2] = ATG_GRE_CIS: Attagene CIS-FACTORIAL HepG2 Assay for human Glucocorticoid Response Elements (GRE) (AID 2282947); details: HepG2 GRE cis-reporter, Attagene multiplex mRNA; actives raise or lower the signal
Method in brief: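 Fluorescence intensity of reporter-specific cDNA fragments, separated by capillary electrophoresis, provides the signal. Constructs carry cis-regulating promoters in transiently transfected HepG2 liver cells; 24 h incubation; fitting is bidirectional against DMSO.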

[3] = ATG_ISRE_CIS: Attagene CIS-FACTORIAL HepG2 Assay for human Interferon Regulatory Factor 1 (IRF1) binding to an Interferon-Stimulated Response Element (ISRE) (AID 2282948); details: HepG2 ISRE cis-reporter (Attagene), mRNA transcription readout; actives raise or lower the signal
Method in brief: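 Read-out: fluorescent RT-PCR products resolved by capillary electrophoresis, reporting endogenous transcription factor activity via ISRE-driven reporter mRNA in transfected HepG2 cells dosed for 24 h; gain or loss fitted relative to DMSO.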

[4] = ATG_M_32_CIS: Attagene CIS-FACTORIAL HepG2 Assay for M32 Transcription Factor (Internal Marker) (AID 2282949); details: HepG2 Attagene cis-factorial M32 reporter, mRNA; actives raise or lower the signal;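 further: background control marker of the multiplexed CIS panel rather than a real target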
Method in brief: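 HepG2 transfectants (cis-regulated reporter transcription units) dosed 24 h. Reporter mRNA by RT-PCR plus CE, analysed as gain or loss relative to DMSO.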

[5] = ATG_M_06_CIS: Attagene CIS-FACTORIAL HepG2 Assay for M06 Transcription Factor (Internal Marker) (AID 2282950); details: HepG2 Attagene CIS-FACTORIAL M06 internal marker reporter; actives raise or lower the signal
Method in brief: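 HepG2 liver cells, 24 h exposure. Reporter transcripts from transfected cis-element constructs quantified by RT-PCR/capillary electrophoresis fluorescence. Bidirectional curve fit against DMSO.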

[6] = molecular target: Hypoxia-inducible factor 1-alpha (Homo sapiens) (UniProt Q16665); test: ATG_HIF1a_CIS: Attagene CIS-FACTORIAL HepG2 Assay for human Hypoxia Inducible Factor 1 (HIF1A) (AID 2282951); details: HepG2 Attagene cis-factorial HIF1a reporter transcription; actives raise or lower the signal
Method in brief: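 Activity is fitted in both directions relative to DMSO. Reporter transcripts are read by RT-PCR, fluorescent primer extension and capillary electrophoresis after 24 h chemical treatment. The cells are HepG2 carrying transiently transfected cis-element-driven reporter units responding to endogenous factors.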

[7] = ATG_MRE_CIS: Attagene CIS-FACTORIAL HepG2 Assay for human Metal Responsive Element (MRE) (AID 2282954); details: HepG2 MRE cis-reporter transcription, Attagene multiplex; actives raise or lower the signal
Method in brief: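 Measured here is mRNA induction from an MRE cis-element reporter in HepG2 after 24 h, quantified by fluorescence of labelled RT-PCR products on capillary electrophoresis; gain- and loss-of-signal fits use DMSO as baseline.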

[8] = ATG_PBREM_CIS: Attagene CIS-FACTORIAL HepG2 Assay for human Phenobarbital-responsive Enhancer Module (PBREM) (AID 2282955); details: HepG2 PBREM cis-reporter, Attagene multiplexed transcription; actives raise or lower the signal
Method in brief: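 Endogenous transcription factor activity was read from reporter transcripts in transiently transfected human HepG2 liver cells after 24 h dosing. RT-PCR products were fluorescently labelled, HpaI-cut and sized by capillary electrophoresis; activity fitted bidirectionally against DMSO baseline.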

[9] = molecular target: Paired box protein Pax-6 (Homo sapiens) (UniProt P26367); test: ATG_Pax6_CIS: Attagene CIS-FACTORIAL HepG2 Assay for human Paired Box 6 (PAX6) (AID 2282956); details: HepG2 CIS-FACTORIAL PAX6 reporter transcription, RNA readout; actives raise or lower the signal
Method in brief: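 Readout: reporter transcript fluorescence after RT-PCR and capillary electrophoresis. Cells: HepG2, transiently transfected with cis-regulated MRTUs. Exposure 24 h. Gain or loss of signal fitted bidirectionally relative to DMSO.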

[10] = ATG_PXRE_CIS: Attagene CIS-FACTORIAL HepG2 Assay for human Pregnane X Receptor Element (PXRE) (AID 2282957); details: HepG2 Attagene CIS-FACTORIAL PXRE reporter, mRNA; actives raise or lower the signal
Method in brief: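 Using HepG2 transfected with multiple reporter transcription units, endogenous factor-driven transcription was scored as reporter mRNA after 24 h exposure.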

[11] = ATG_PPRE_CIS: Attagene CIS-FACTORIAL HepG2 Assay for human Peroxisome Proliferator-activated Response Element (PPRE) (AID 2282958); details: HepG2 PPRE cis-element reporter, Attagene transcription factor profiling; actives raise or lower the signal
Method in brief: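 Endogenous PPRE-driven transcription is measured in HepG2 cells carrying transfected multi-reporter constructs. Reporter transcripts are quantified by RT-PCR, HpaI digestion and capillary electrophoresis 24 h after dosing. DMSO baseline, bidirectional fit.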

[12] = ATG_RORE_CIS: Attagene CIS-FACTORIAL HepG2 Assay for human RAR-related Orphan Receptor Element (RORE) (AID 2282959); details: HepG2 Attagene cis-factorial RORE reporter, mRNA; actives raise or lower the signal
Method in brief: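 RORE reporter transcripts reflecting endogenous factor activity were read after 24 h compound exposure of transfected HepG2 cells, using reverse transcription, PCR, fluorescent labelling and capillary electrophoresis sizing. Gain or loss fitted against DMSO.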

[13] = ATG_Sox_CIS: Attagene CIS-FACTORIAL HepG2 Assay for human SRY-box transcription factor (SOX) (AID 2282960); details: HepG2 Attagene cis-factorial SOX reporter, mRNA; actives raise or lower the signal
Method in brief: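 Reporter transcripts, measured by RT-PCR and capillary electrophoresis of labelled fragments, report endogenous SOX transcription factor activity. Transiently transfected human HepG2 cells receive chemical for 24 h; changes in either direction are fitted relative to DMSO.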

[14] = ATG_SREBP_CIS: Attagene CIS-FACTORIAL HepG2 Assay for human Sterol Regulatory Element Binding (SREBP) (AID 2282962); details: HepG2 Attagene cis-factorial SREBP reporter, mRNA; actives raise or lower the signal
Method in brief: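 Readout: fluorescent reporter-transcript peaks resolved by capillary electrophoresis after RT-PCR. Cells were human HepG2 carrying transfected cis-promoter reporter constructs, dosed for 24 h. Gain or loss of signal was fitted against DMSO controls.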

[15] = molecular target: Signal transducer and activator of transcription 3 (Homo sapiens) (UniProt P40763); test: ATG_STAT3_CIS: Attagene CIS-FACTORIAL HepG2 Assay for human Signal Transducer and Activator of Transcription 3 (STAT3) (AID 2282963); details: HepG2, Attagene cis-factorial STAT3 reporter transcription; actives raise or lower the signal
Method in brief: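 Fluorescence intensity of 6-FAM-labelled reporter fragments, separated by capillary electrophoresis after RT-PCR, gave the signal. Cells were HepG2 transfected with cis-element reporter units and treated 24 h; fitting was bidirectional relative to DMSO.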

[16] = ATG_TA_CIS: Attagene CIS-FACTORIAL HepG2 Assay for human TA Basal Promoter (AID 2282964); details: HepG2 Attagene CIS-factorial TA basal promoter reporter; actives raise or lower the signal
Method in brief: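 Fluorescence from labelled RT-PCR reporter fragments, separated by capillary electrophoresis, gives the signal. Cells: HepG2 transiently carrying multiple reporter units, 24 h chemical dosing. Gain or loss relative to DMSO.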

[17] = ATG_TCF_b_cat_CIS: Attagene CIS-FACTORIAL HepG2 Assay for human T-Cell-Factor with beta-catenin (TCF/b-cat) (AID 2282965); details: HepG2 TCF/beta-catenin cis-reporter transcription, actives raise or lower the signal
Method in brief: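 Cells of the HepG2 line carry transiently transfected reporter units whose promoters respond to endogenous factors. Twenty-four hours post-dosing, reporter mRNA induction is measured by fluorescent RT-PCR and capillary electrophoresis, with DMSO as baseline.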

[18] = molecular target: Hepatocyte nuclear factor 6 (Homo sapiens) (UniProt Q9UBC0); test: ATG_HNF6_CIS: Attagene CIS-FACTORIAL HepG2 Assay for human Hepatocyte Nuclear Factor 6 (HNF6) (AID 2282952); details: HepG2 Attagene cis-factorial HNF6 reporter transcription; actives raise or lower the signal
Method in brief: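 Using cis-element reporters in HepG2 liver cells, the assay tracks endogenous factor-driven transcription 24 h post-dosing. Signal comes from 6-FAM-labelled, HpaI-digested RT-PCR fragments, with gain or loss scored against DMSO.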

[19] = molecular target: Transcription factor Sp1 (Homo sapiens) (UniProt P08047); test: ATG_Sp1_CIS: Attagene CIS-FACTORIAL HepG2 Assay for human Specificity Protein 1 (Sp1) (AID 2282961); details: HepG2 Sp1 cis-reporter transcription, actives raise or lower the signal
Method in brief: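 Read-out is reporter transcript level, measured by RT-PCR and fluorescent capillary electrophoresis after 24 h chemical treatment. System: transiently transfected HepG2 cells reporting endogenous transcription factor activity; gain or loss fitted against DMSO baseline.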

[20] = molecular target: Heat shock factor protein 1 (Homo sapiens) (UniProt Q00613); test: ATG_HSE_CIS: Attagene CIS-FACTORIAL HepG2 Assay for human Heat Shock Transcription Factor 1 (HSE) (AID 2282953); details: HepG2 HSE cis-reporter, Attagene RNA transcription; actives raise or lower the signal
Method in brief: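 Endogenous transcription factor activity captured via cis-promoter reporter units transfected into HepG2; treatment lasted 24 h. Fluorescence intensity of reporter fragments analysed with bidirectional curve fitting, DMSO baseline.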

Sequence of Bile acid receptor (Homo sapiens) (Q96RI1 whole entry, looked up): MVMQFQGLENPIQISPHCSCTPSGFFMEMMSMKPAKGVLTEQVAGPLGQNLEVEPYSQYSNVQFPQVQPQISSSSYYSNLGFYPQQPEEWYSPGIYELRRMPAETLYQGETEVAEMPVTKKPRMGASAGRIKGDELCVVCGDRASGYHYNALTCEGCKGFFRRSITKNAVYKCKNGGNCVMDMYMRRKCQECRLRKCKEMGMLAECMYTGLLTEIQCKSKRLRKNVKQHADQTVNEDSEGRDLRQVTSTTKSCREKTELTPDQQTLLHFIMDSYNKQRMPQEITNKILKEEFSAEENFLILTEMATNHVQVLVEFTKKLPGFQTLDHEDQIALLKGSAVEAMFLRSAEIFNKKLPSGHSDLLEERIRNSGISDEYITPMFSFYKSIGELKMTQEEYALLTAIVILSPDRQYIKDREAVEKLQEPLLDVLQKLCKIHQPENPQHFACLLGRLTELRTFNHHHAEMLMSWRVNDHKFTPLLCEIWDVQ
Sequence of Hepatocyte nuclear factor 6 (Homo sapiens) (Q9UBC0 whole entry, looked up, the tested form may be a part): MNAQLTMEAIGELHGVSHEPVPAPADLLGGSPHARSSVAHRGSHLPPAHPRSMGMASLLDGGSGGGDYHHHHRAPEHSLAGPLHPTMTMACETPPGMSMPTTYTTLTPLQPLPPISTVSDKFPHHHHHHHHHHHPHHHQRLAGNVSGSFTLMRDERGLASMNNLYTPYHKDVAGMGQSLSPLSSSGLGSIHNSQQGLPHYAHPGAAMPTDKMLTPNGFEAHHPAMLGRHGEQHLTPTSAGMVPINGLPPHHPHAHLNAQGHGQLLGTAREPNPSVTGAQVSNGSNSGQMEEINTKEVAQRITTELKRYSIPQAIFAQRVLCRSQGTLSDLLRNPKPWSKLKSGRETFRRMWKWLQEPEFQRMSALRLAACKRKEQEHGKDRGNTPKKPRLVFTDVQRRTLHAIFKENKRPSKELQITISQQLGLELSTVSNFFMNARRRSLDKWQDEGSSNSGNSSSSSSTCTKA
Sequence of Hypoxia-inducible factor 1-alpha (Homo sapiens) (Q16665 whole entry, looked up): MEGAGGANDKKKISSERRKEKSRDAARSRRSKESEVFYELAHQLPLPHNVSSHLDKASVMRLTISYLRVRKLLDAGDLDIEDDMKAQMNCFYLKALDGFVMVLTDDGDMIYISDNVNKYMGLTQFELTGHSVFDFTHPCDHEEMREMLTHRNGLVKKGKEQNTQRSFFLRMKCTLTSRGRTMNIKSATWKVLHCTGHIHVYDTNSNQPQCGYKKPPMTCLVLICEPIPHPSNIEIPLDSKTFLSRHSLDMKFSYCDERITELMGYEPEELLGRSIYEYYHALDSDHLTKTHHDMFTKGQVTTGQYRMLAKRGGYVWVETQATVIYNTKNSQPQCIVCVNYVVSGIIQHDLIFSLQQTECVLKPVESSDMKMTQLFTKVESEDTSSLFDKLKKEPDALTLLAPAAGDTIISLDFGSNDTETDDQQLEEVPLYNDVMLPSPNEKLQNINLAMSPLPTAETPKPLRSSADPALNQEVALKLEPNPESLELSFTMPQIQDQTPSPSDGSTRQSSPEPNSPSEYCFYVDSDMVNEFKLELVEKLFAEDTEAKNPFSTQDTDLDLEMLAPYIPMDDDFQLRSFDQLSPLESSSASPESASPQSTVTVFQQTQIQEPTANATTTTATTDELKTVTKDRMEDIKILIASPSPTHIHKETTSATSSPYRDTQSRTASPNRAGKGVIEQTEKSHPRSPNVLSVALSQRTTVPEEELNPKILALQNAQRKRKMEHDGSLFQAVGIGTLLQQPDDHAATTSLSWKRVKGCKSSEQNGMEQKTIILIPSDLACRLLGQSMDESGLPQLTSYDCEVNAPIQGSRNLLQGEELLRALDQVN
Sequence of Transcription factor Sp1 (Homo sapiens) (P08047 whole entry, looked up): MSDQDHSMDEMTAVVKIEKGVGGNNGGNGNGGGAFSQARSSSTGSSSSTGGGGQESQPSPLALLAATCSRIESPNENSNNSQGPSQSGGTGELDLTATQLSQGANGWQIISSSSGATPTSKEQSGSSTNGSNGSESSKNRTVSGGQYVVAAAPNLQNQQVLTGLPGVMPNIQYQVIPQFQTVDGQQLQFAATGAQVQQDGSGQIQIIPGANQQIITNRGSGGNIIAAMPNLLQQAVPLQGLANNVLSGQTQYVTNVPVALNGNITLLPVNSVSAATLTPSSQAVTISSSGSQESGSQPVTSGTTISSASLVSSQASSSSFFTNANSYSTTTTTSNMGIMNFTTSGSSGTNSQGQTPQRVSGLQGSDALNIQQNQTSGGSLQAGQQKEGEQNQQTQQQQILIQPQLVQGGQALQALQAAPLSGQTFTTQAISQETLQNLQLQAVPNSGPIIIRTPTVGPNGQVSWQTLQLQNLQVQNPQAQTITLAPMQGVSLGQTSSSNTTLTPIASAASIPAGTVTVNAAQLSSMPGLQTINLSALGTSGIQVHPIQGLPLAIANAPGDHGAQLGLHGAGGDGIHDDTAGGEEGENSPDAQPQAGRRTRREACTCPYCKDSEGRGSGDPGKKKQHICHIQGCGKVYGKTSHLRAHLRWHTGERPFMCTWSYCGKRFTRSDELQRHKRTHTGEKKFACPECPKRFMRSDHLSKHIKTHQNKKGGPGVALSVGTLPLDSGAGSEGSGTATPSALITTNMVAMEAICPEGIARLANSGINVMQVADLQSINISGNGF
Sequence of Paired box protein Pax-6 (Homo sapiens) (P26367 whole entry, looked up): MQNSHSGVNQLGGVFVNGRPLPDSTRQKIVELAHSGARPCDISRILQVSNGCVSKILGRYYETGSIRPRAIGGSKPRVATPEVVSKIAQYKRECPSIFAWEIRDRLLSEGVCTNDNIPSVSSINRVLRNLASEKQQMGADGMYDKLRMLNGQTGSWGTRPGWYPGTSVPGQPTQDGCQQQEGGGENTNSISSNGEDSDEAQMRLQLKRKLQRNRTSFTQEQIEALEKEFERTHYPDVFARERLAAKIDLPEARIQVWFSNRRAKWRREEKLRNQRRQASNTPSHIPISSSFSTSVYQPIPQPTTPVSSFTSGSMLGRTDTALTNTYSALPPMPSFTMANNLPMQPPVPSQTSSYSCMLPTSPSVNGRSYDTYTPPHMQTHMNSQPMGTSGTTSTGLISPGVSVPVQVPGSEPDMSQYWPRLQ
Sequence of Signal transducer and activator of transcription 3 (Homo sapiens) (P40763 whole entry, looked up, the tested form may be a part): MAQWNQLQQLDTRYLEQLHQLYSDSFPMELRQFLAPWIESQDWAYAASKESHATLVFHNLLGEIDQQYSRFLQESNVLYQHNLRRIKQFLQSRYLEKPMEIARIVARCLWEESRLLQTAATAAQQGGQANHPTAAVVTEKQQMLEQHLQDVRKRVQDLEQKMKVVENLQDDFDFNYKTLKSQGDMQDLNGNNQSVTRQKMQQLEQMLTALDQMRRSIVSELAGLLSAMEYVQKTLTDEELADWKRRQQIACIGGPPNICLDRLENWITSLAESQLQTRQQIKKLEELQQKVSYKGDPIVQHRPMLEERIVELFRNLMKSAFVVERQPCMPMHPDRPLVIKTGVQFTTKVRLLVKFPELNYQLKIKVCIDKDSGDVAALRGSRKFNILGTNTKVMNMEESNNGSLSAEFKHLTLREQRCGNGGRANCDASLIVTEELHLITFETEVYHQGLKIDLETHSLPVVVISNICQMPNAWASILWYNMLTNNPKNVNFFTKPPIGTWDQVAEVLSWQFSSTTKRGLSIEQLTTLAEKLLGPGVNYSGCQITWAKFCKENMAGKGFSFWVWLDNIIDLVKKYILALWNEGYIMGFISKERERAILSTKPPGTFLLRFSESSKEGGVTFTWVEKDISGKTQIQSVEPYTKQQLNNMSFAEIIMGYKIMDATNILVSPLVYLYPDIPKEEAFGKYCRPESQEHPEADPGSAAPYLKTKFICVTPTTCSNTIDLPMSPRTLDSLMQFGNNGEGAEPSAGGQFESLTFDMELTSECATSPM
Sequence of Heat shock factor protein 1 (Homo sapiens) (Q00613 whole entry, looked up, the tested form may be a part): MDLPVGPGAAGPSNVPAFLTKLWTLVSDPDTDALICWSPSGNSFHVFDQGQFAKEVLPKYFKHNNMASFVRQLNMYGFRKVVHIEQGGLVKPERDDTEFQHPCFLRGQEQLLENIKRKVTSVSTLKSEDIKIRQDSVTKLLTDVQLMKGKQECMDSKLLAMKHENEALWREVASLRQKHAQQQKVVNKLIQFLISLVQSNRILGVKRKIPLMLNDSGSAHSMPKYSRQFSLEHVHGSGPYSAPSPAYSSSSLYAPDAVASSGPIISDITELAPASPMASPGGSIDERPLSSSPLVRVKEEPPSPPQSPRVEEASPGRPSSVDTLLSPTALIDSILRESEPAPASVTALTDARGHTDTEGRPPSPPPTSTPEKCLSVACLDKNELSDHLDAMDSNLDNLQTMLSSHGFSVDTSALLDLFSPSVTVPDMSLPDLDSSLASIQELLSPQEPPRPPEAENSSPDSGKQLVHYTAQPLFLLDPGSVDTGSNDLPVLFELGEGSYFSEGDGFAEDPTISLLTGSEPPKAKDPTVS

SMILES: CCCCSP(=O)(SCCCC)SCCCC
- outcome [1]: inactive
- AC50 [2]: 50 µM (active)
- AC50 [3]: 58.6 µM (active)
- AC50 [4]: 77.9 µM (active)
- outcome [5]: inactive
- outcome [6]: inactive
- AC50 [7]: 23.4 µM (active)
- AC50 [8]: 50 µM (active)
- outcome [9]: inactive
- AC50 [10]: 12.9 µM (active)
- AC50 [11]: 11.7 µM (active)
- outcome [12]: inactive
- AC50 [13]: 76.7 µM (active)
- AC50 [14]: 20.1 µM (active)
- AC50 [15]: 50 µM (active)
- AC50 [16]: 80.2 µM (active)
- outcome [17]: inactive

SMILES: COP(=O)(OC)C(O)C(Cl)(Cl)Cl (stereo not given)
- outcome [1]: inactive
- outcome [2]: inactive
- outcome [3]: inactive
- outcome [4]: inactive
- outcome [5]: inactive
- outcome [18]: inactive
- AC50 [7]: 31.5 µM (active)
- outcome [8]: inactive
- AC50 [10]: 16.1 µM (active)
- AC50 [11]: 41.5 µM (active)
- outcome [12]: inactive
- outcome [13]: inactive
- outcome [19]: inactive
- outcome [14]: inactive
- outcome [15]: inactive
- outcome [16]: inactive
- outcome [17]: inactive

SMILES: COc1cccc(C(=O)NN(C(=O)c2cc(C)cc(C)c2)C(C)(C)C)c1C
- outcome [1]: inactive
- outcome [3]: inactive
- outcome [4]: inactive
- outcome [5]: inactive
- outcome [6]: inactive
- outcome [20]: inactive
- outcome [7]: inactive
- AC50 [8]: 3.46 µM (active)
- outcome [9]: inactive
- AC50 [10]: 0.526 µM (active)
- outcome [11]: inactive
- outcome [12]: inactive
- outcome [13]: inactive
- outcome [14]: inactive
- outcome [15]: inactive
- outcome [16]: inactive
- outcome [17]: inactive

SMILES: CSC1=N[C@@](C)(c2ccccc2)C(=O)N1Nc1ccccc1
- outcome [1]: inactive
- outcome [2]: inactive
- outcome [3]: inactive
- outcome [4]: inactive
- outcome [5]: inactive
- outcome [6]: inactive
- outcome [20]: inactive
- AC50 [7]: 50 µM (active)
- AC50 [8]: 21.7 µM (active)
- outcome [9]: inactive
- AC50 [10]: 7.44 µM (active)
- AC50 [11]: 19.2 µM (active)
- outcome [12]: inactive
- outcome [13]: inactive
- outcome [19]: inactive
- outcome [14]: inactive
- outcome [15]: inactive
- outcome [16]: inactive
- outcome [17]: inactive

SMILES: C#CCC1=C(C)C(OC(=O)C2C(C=C(C)C)C2(C)C)CC1=O (stereo not given)
- outcome [1]: inactive
- AC50 [3]: 71.2 µM (active)
- AC50 [4]: 90.5 µM (active)
- outcome [5]: inactive
- AC50 [6]: 50 µM (active)
- AC50 [7]: 72.2 µM (active)
- AC50 [8]: 4.27 µM (active)
- AC50 [10]: 1.15 µM (active)
- AC50 [11]: 13.2 µM (active)
- outcome [12]: inactive
- AC50 [13]: 82 µM (active)
- AC50 [19]: 50 µM (active)
- AC50 [14]: 31 µM (active)
- outcome [15]: inactive
- outcome [16]: inactive
- AC50 [17]: 38.7 µM (active)

SMILES: CCOP(=O)(OCC)Oc1cc(C)nc(C(C)C)n1
- outcome [1]: inactive
- outcome [2]: inactive
- outcome [3]: inactive
- outcome [4]: inactive
- outcome [5]: inactive
- outcome [6]: inactive
- outcome [18]: inactive
- outcome [7]: inactive
- outcome [9]: inactive
- outcome [10]: inactive
- outcome [11]: inactive
- outcome [12]: inactive
- outcome [13]: inactive
- outcome [14]: inactive
- outcome [15]: inactive
- outcome [16]: inactive
- outcome [17]: inactive

SMILES: COc1ccc(C(=CC(=O)N2CCOCC2)c2ccc(Cl)cc2)cc1OC
- outcome [1]: inactive
- outcome [2]: inactive
- outcome [3]: inactive
- outcome [4]: inactive
- outcome [5]: inactive
- AC50 [6]: 25.5 µM (active)
- outcome [18]: inactive
- AC50 [7]: 30.7 µM (active)
- AC50 [8]: 24.9 µM (active)
- AC50 [10]: 5.15 µM (active)
- AC50 [11]: 21.8 µM (active)
- AC50 [12]: 5.72 µM (active)
- outcome [13]: inactive
- outcome [14]: inactive
- outcome [15]: inactive
- outcome [16]: inactive
- outcome [17]: inactive
